How the values were obtained:
Experiment in all cases: PBM binding z-score (relative to random genomic background probes); higher = stronger binding; sequences stand for … in GC…GCGATTGACAGCGTAGAATGAAGG
[1] = system: PPARg:RXRa DBDmut IVT, anti-RXR (DBD mutation: RXRa K156A/R161A, NR concentration 270 nM, RXRa partner concentration 90 nM)
Summary of the method: (§1)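 Custom Agilent 4×180K protein-binding microarrays carried double-stranded probes. Their 34-nt variable regions held direct-repeat seeds, single-nucleotide variants, half-site ablations and random human genomic background sequences. Arrays were incubated 1 h with ligand-free nuclear receptor dimers in PBS pH 7.4, 2% milk, 0.02% Triton X-100, 1 mM DTT, 0.2 mg/mL BSA and 0.4 mg/ml salmon testes DNA. Antibodies against each partner (one per run) detected binding, and scanned fluorescence was regression-normalized. Binding z-scores use random background probes as reference.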

[2] = system: PPARg:RXRa IVT, anti-PPARg (NR concentration 270 nM, RXRa partner concentration 90 nM)
Summary of the method: as §1

[3] = system: PPARg homodimer (NR concentration 180 nM)
Summary of the method: as §1

[4] = system: PXR:RXRa (NR concentration 270 nM, RXRa partner concentration 90 nM)
Summary of the method: as §1

[5] = system: PXR homodimer (NR concentration 270 nM)
Summary of the method: as §1

[6] = system: RARa:RXR (NR concentration 270 nM, RXRa partner concentration 90 nM)
Summary of the method: as §1

[7] = system: RARa homodimer (NR concentration 270 nM)
Summary of the method: as §1

[8] = system: RARb:RXRa (NR concentration 270 nM, RXRa partner concentration 90 nM)
Summary of the method: as §1

[9] = system: RARb homodimer (NR concentration 270 nM)
Summary of the method: as §1

[10] = system: RARg:RXRa (NR concentration 270 nM, RXRa partner concentration 90 nM)
Summary of the method: as §1

[11] = system: RARg homodimer (NR concentration 270 nM)
Summary of the method: as §1

[12] = system: RXRa DBDmut IVT, anti-RXR (DBD mutation: RXRa K156A/R161A, NR concentration 90 nM)
Summary of the method: as §1

[13] = system: RXRa homodimer (NR concentration 180 nM)
Summary of the method: as §1

[14] = system: THRa:RXRa (NR concentration 90 nM, RXRa partner concentration 90 nM)
Summary of the method: as §1

[15] = system: THRa homodimer (NR concentration 90 nM)
Summary of the method: as §1

[16] = system: VDR homodimer (NR concentration 270 nM)
Summary of the method: as §1

Sequence | PBM binding z-score [1] | PBM binding z-score [2] | PBM binding z-score [3] | PBM binding z-score [4] | PBM binding z-score [5] | PBM binding z-score [6] | PBM binding z-score [7] | PBM binding z-score [8] | PBM binding z-score [9] | PBM binding z-score [10] | PBM binding z-score [11] | PBM binding z-score [12] | PBM binding z-score [13] | PBM binding z-score [14] | PBM binding z-score [15] | PBM binding z-score [16]
CTATGTAGGTTAAGGGGGTCCTTCAGTTTGAAAG | 7.26 | 6.7 | 1.58 | 2.33 | 1.68 | 1.92 | 0.652 | 1.67 | 1.5 | 1.79 | 1.26 | 0.924 | 1.49 | 2.17 | 0.899 | 1.49
CTATGTAGGTTAAGGGGGTCATTCTGTTTGAAAG | 6.99 | 7.55 | 3.03 | 5.44 | 3.94 | 5.46 | 1.35 | 3.47 | 3.79 | 4.83 | 3.82 | 2.56 | 5.51 | 3.69 | 2.09 | 4.58
CCGAGTAGGTTACGAGGGGACATTCAGTGCGAAT | 4.84 | 4.14 | 1.04 | 2.82 | 2.23 | 0.995 | 0.101 | 1.42 | 1.22 | 1.25 | 1.25 | 0.594 | 0.907 | 4.11 | 0.165 | 1.46
TCGAGTAGGTTACGGGGGCAGTCAGGGATGAAGA | 5 | 5.6 | 2.04 | 2.33 | 1.2 | 2.43 | 0.156 | 2.36 | 2.06 | 2.82 | 2.3 | 1 | 2.21 | 2.81 | 1 | 1.25
CCGAGTACGTTACGAGGGGGCATTCAGTGCGAAT | 0.709 | 1.25 | 1.37 | 3.35 | 6.19 | 2.07 | 0.384 | 1.29 | 1.5 | 1.85 | 1.41 | 3.95 | 1.17 | 2.36 | 0.395 | 4.78
TCGAGTAGGTTACGGGGGCCTTCAGGGATGAAGA | 4.03 | 4.68 | 0.342 | 1.52 | 0.275 | 1.48 | -0.236 | 1.58 | 1.03 | 1.81 | 1.33 | 0.49 | 1.47 | 1.95 | 0.405 | 0.302
CCGAGTAGGTTACGAGGGGGCCTTCAGTGCGAAT | 4.2 | 4 | 1.59 | 1.73 | 0.533 | 1.56 | 0.0772 | 1.47 | 0.846 | 2.15 | 1.32 | 0.265 | 0.978 | 2.11 | 0.4 | 0.498
TCGAGTCGGTTACGGGGGCATTCAGGGATGAAGA | 1.87 | 3.65 | 1.02 | 2.5 | 0.347 | 2.15 | -0.175 | 1.71 | 1.57 | 2.4 | 1.77 | 1.16 | 1.5 | 3.45 | 0.955 | 2.23
CCGAGTAGGTTACGAGGGGGCATGCAGTGCGAAT | 4.44 | 4.36 | 2.26 | 4.24 | 2.63 | 2.98 | 0.865 | 2.26 | 2.07 | 3.17 | 2.67 | 1.12 | 2.12 | 3.73 | 0.433 | 2.6
CTATGTATGTTAAGGGGGTCATTCAGTTTGAAAG | 4.85 | 5.88 | 5.05 | 5.85 | 9.76 | 5.5 | 3.39 | 3.74 | 3.92 | 4.71 | 3.61 | 3.03 | 5.44 | 3.91 | 2.88 | 6.32
CTATGTAGGTTAAGGGGGGCATTCAGTTTGAAAG | 7.45 | 7 | 3.9 | 4.18 | 8.89 | 2.96 | 3.91 | 3.35 | 2.88 | 3.52 | 2.84 | 2.58 | 2.76 | 3.12 | 2.39 | 4.81
TCGAGTAGGTTACGGGGGCTTTCAGGGATGAAGA | 4.35 | 4.61 | 0.803 | 1.87 | 0.25 | 1.99 | -0.0109 | 1.69 | 1.29 | 1.96 | 1.19 | 1.17 | 1.69 | 2.43 | 0.921 | 0.544
CAATGTAGGTTAAGGGGGTCATTCAGTTTGAAAG | 7.92 | 7.9 | 7.74 | 6.21 | 13.1 | 6.32 | 4.17 | 3.72 | 4.09 | 5.27 | 3.94 | 3 | 5.94 | 3.9 | 2.81 | 6.76
CTATGTAGGTTAAGGCGGTCATTCAGTTTGAAAG | 6.74 | 6.69 | 0.855 | 1.37 | 2.41 | 0.782 | -0.289 | 1.62 | 1.65 | 1.31 | 1.44 | 0.518 | 0.704 | 0.878 | -0.0284 | 0.465
CCGAGTAGGTTACGAGGGGCCATTCAGTGCGAAT | 4.13 | 3.51 | 0.766 | 2.92 | 1.09 | 1.11 | 0.136 | 1.47 | 1.53 | 1.3 | 1.23 | 0.177 | 0.889 | 3.34 | -0.418 | 0.802
CCGAGCAGGTTACGAGGGGGCATTCAGTGCGAAT | 1.69 | 2.54 | 1.34 | 5.19 | 4.97 | 3.16 | 0.223 | 2.22 | 2.17 | 3.02 | 2.4 | 1.56 | 2.21 | 3.81 | 0.885 | 3.5
CTATGTAGGTTAAGGGCGTCATTCAGTTTGAAAG | 7.33 | 6.94 | 1.62 | 0.377 | 0.443 | 0.584 | -0.284 | 1.27 | 0.798 | 0.63 | 0.752 | 0.53 | 0.739 | 1.42 | 0.232 | 0.4
